Measured values published in PubChem BioAssay AID1159580 (chemical genetic matrix, 2015).
About 2,000 (36%) of roughly 5,500 compounds were called active. Not shown: some 18% with an inconclusive outcome. Cut-off read from the data, not from the text of the source: active = normalized growth mostly below about 0.91 (no sharp cut-off); inconclusive = no clear call, values can overlap the other calls; inactive = mostly above about 0.92. This is one part of the list.

Experiment: chemical genetic growth profiling, strain panel (AID 1159580);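 note: tested at 20 µM; growth read once vehicle control cultures reached saturation at 30 °C; 1 = growth at the plate median or of vehicle wells; lower values mean less growth of the strain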
Conditions: S. cerevisiae deletion strains, growth OD
[1] = locus YAL040C, strain CLN3, active compounds read low
[2] = locus YCL061C, strain MRC1 (second series), active compounds read low
[3] = locus YDR150W, strain NUM1, active compounds read low
[4] = locus YDR363W, strain ESC2, active compounds read low
[5] = locus YER002W, strain NOP16, active compounds read low
[6] = locus YGR229C, strain SMI1, active compounds read low
[7] = locus YMR307W, strain GAS1, active compounds read low
[8] = locus YNL128W, strain TEP1, active compounds read low
[9] = locus YNL153C, strain GIM3, active compounds read low
[10] = locus YNL175C, strain NOP13, active compounds read low
[11] = locus YNL197C, strain WHI3, active compounds read low
[12] = locus YNL224C, strain SQS1, active compounds read low
[13] = locus YOR083W, strain WHI5 (second series), active compounds read low
[14] = locus YPL241C, strain CIN2, active compounds read low
[15] = locus YAL013W, strain DEP1, active compounds read low
[16] = locus YGR078C, strain PAC10, active compounds read low
[17] = locus YJR075W, strain HOC1, active compounds read low
[18] = locus YMR263W, strain SAP30, active compounds read low
[19] = locus YNL322C, strain KRE1, active compounds read low
[20] = locus YPL055C, strain LGE1, active compounds read low

Measured: normalized growth

CC(C)(C)c1cc(C=C(C#N)C#N)cc(C(C)(C)C)c1O
inactive: [1] 0.965 | [2] 1.01 | [3] 1.01 | [4] 1.03 | [5] 1.02 | [6] 1.02 | [7] 0.999 | [8] 0.973 | [9] 0.821 | [10] 0.943 | [12] 0.931 | [14] 1
active: [11] 0.884 | [13] 0.85

COc1cc(/C=C(\C#N)C(N)=S)cc(OC)c1OC
inactive: [15] 0.979 | locus YBR229C, strain ROT2, active compounds read low 1.02 | locus YCL061C, strain MRC1, active compounds read low 1 | locus YDL101C, strain DUN1, active compounds read low 0.943 | locus YDL134C, strain PPH21, active compounds read low 0.943 | [3] 0.961 | [16] 0.977 | locus YHR087W, strain rtc3, active compounds read low 0.986 | locus YJL187C, strain SWE1, active compounds read low 0.942 | locus YJR043C, strain POL32, active compounds read low 0.986 | [17] 0.983 | locus YLR039C, strain RIC1, active compounds read low 0.854 | locus YLR058C, strain SHM2 (second series), active compounds read low 1.01 | locus YLR262C, strain YPT6, active compounds read low 0.832 | locus YMR219W, strain ESC1, active compounds read low 1.02 | [18] 0.982 | [7] 1.15 | [9] 0.989 | locus YNL298W, strain CLA4 (second series), active compounds read low 0.886 | [19] 0.987 | [20] 0.966 | locus YPR135W, strain CTF4, active compounds read low 0.756
active: locus YEL061C, strain CIN8, active compounds read low 0.674 | locus YHR030C, strain SLT2, active compounds read low 0.476 | locus YKL190W, strain CNB1, active compounds read low 0.71 | locus YLR085C, strain ARP6, active compounds read low 0.377 | locus YML094W, strain GIM5, active compounds read low 0.86 | locus YNR030W, strain Alg12, active compounds read low 0.761 | [14] 0.558

N#CC(C#N)=Cc1ccc(O)c(O)c1
inactive: [15] 1 | [1] 1.01 | [2] 1 | [3] 0.998 | [4] 1.02 | [5] 0.992 | [6] 0.982 | [17] 0.959 | [7] 0.988 | [10] 0.998 | [11] 0.995 | [12] 0.998 | [13] 1.03

N#C/C(=C\c1ccc(O)c(O)c1)C(=O)NCCc1ccccc1
inactive: [1] 0.986 | [2] 0.987 | [3] 0.988 | [4] 1 | [5] 0.995 | [16] 1.01 | [6] 0.952 | [17] 0.99 | [18] 1 | [7] 1.01 | [8] 0.999 | [10] 1 | [11] 1 | [12] 0.998 | [19] 1 | [13] 0.994 | [14] 0.996

N#CC(C#N)=Cc1cc(O)c(O)c(O)c1
inactive: [1] 0.951 | [2] 0.998 | [3] 0.988 | [4] 1 | [5] 0.996 | [6] 0.97 | [18] 0.996 | [7] 0.995 | [8] 0.986 | [9] 0.975 | [10] 1.01 | [11] 1.01 | [12] 0.999 | [13] 0.995 | [14] 0.999

N#C/C(=C\c1ccc(O)c(O)c1)C(=O)c1ccc(O)c(O)c1
inactive: [1] 1 | [2] 0.995 | [3] 0.997 | [4] 0.994 | [5] 1.02 | [16] 0.99 | [6] 1.03 | [7] 0.99 | [9] 1.04 | [10] 0.961 | [11] 0.994 | [12] 1 | [19] 0.99 | [13] 0.999 | [14] 0.991

N#C/C(=C\c1ccc(O)c(O)c1)C(=O)NCCCc1ccccc1
inactive: [1] 0.98 | [2] 1 | [3] 0.991 | [4] 1.01 | [5] 0.993 | [16] 1 | [6] 0.941 | [7] 0.996 | [8] 0.996 | [10] 0.998 | [11] 1.01 | [12] 1 | [19] 1 | [13] 1.01 | [20] 0.991

COc1cc(C=C(C#N)C#N)cc(O)c1O
inactive: [15] 1.01 | [1] 0.941 | [2] 0.979 | [4] 0.997 | [5] 1 | [16] 0.982 | [18] 0.993 | [7] 0.993 | [8] 0.968 | [10] 0.972 | [11] 0.978 | [12] 0.969 | [13] 0.997 | [20] 1.01
